PubChem BioAssay AID1053197 (The Scripps Research Institute Molecular Screening Center, 2014)
Among all 370,000 compounds or so, about 2,600 (0.7%) were called active. The sample as a whole holds a higher share of actives than the screen did. Values without a mark were called inactive.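 The calls were made as follows: active = inhibition above a cutoff: mean of compounds within the control limits plus 3 SD of those (cut at about 17% in these data); inactive = the rest.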

The compounds below were run against Sialate O-acetylesterase (Homo sapiens) (UniProt Q9HAT2) (assay: blockers of sialate O-acetylesterase activity-probe labeling – biochemical, fluorescence polarization, FP-Rh probe, 1536-well HTS, primary screen (AID 1053197;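 also: 0% = plate median of compound wells and 100% = probe without SIAE protein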)). Conditions: SIAE FP-Rh probe binding, at 9.66 µM, hits give high values.
Chain of Sialate O-acetylesterase (Homo sapiens) (Q9HAT2 whole entry, looked up): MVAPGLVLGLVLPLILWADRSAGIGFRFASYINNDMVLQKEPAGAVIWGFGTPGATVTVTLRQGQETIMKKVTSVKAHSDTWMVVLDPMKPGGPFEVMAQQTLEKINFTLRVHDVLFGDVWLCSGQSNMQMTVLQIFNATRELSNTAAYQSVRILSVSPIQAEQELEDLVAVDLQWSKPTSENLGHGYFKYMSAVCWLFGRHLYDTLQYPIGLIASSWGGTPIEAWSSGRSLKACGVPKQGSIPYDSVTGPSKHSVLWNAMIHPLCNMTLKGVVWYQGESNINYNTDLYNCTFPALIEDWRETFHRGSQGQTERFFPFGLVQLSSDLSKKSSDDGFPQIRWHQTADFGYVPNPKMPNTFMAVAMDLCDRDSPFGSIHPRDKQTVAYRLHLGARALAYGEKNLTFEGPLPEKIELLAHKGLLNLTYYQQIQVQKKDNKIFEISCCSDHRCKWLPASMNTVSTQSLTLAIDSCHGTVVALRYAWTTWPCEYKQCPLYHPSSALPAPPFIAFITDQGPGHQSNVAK

Going from Cc1ccc(NC(=O)Nc2cc(C)nn2-c2ccccc2)cc1 to Cc1ccc(OC(=O)c2c(C)nn(-c3ccccc3)c2C)cc1, the inhibition rises from 0.39% to 5.09%.

Going from CCOC(=O)[C@@]12CCC3=C1N(CCC3)C(=O)[C@H](CC(=O)N1CCN(C(=O)c3ccco3)CC1)C2 to CCOC(=O)N1CCN(C(=O)C[C@H]2C[C@@]3(C(=O)OC)C(=C[C@H](C(C)(C)C)O[C@@H]3C)N(Cc3ccc(Cl)cc3Cl)C2=O)CC1, the inhibition falls from 8.17% to 4.46%.

Compared with O=C(Nc1ccc(Br)cc1)OCCN1C(=O)CCC12CCC(c1ccccc1)CC2 (stereo not drawn), O=C1CCC2(CCC(c3ccc(Cl)cc3)CC2)N1CCO (stereo not drawn) is higher in inhibition: 2.49% for the first, 6.92% for the second.

First: Cc1cccc(C)c1NC(=O)COC(=O)c1c(C)nn(-c2ccccc2)c1C
Second: Cc1ccccc1NC(=O)COC(=O)c1ccc(Sc2ncn[nH]2)c([N+](=O)[O-])c1
The inhibition of the first is higher: 2.02% for the first, 0.99% for the second.

First: COc1cc(/C=C/C(=O)n2cnc3ccccc32)cc(OC)c1OC
Second: COc1ccc(C2NC(=O)C(=O)/C2=C(\O)c2ccc(Cl)cc2)cc1OC (stereo not drawn)
The inhibition of the first is lower: -3.74% for the first, 0.15% for the second.

First: CS(=O)(=O)N(CC(=O)Nc1ccc(F)cc1F)c1cccc([N+](=O)[O-])c1
Second: CN(C(=O)c1cccc(NC(=O)Cc2cccc([N+](=O)[O-])c2)c1)C1CCCCC1
The inhibition of the first is higher: 5.36% for the first, -12.1% for the second.

Compared with CC(=O)Nc1cccc(Nc2ccc(C#N)cc2)c1, CCc1ccc(NC(=O)C(C)OC(=O)/C=C/c2cccc([N+](=O)[O-])c2)cc1 (stereo not drawn) is lower in inhibition: 7.95% for the first, -4.1% for the second.

Compared with COC(=O)[C@]12C[C@H](CC(=O)NCc3cccc4ccccc34)C(=O)N(CCc3ccc(OC)c(OC)c3)C1=C[C@H](C1CCCC1)O[C@@H]2C, COC(=O)[C@]12C[C@H](CC(=O)NCCCN3CCCC3=O)C(=O)N(CCc3ccc(OC)c(OC)c3)C1=C[C@H](COCc1ccccc1)O[C@@H]2C is higher in inhibition: -2.97% for the first, -1.06% for the second.

Compared with O=C(OC12CCCN(C1)/C(=C/c1ccccc1)C2)c1ccco1 (stereo not drawn), COc1cccc(/C=C2\CC3(OC(C)=O)CCCN2C3)c1 (stereo not drawn) is higher in inhibition: 0.28% for the first, 5.6% for the second.

First: COP(=O)(O)CNC(=O)OCc1ccccc1
Second: C=CS(=O)(=O)N(Cc1nnn(Cc2ccccc2)c1Br)[C@H](C(=O)OC)C(C)C
The inhibition of the first is lower: 0.82% for the first, 2.36% for the second.

Going from O=C(NCc1cccs1)C1CCN(S(=O)(=O)c2ccccc2[N+](=O)[O-])CC1 to O=C(NCc1cccs1)c1ccc2c(c1)ncn2C1CCCC1, the inhibition rises from -0.55% to 6.82%.

Going from CCN(CC)C(=O)CC[C@H]1CC[C@]2(CCCN(Cc3ccc(Cl)cc3)C2)O1 to CCCCNC(=O)C[C@H]1C(=O)N(Cc2ccc(OC)cc2)C2=CCCC[C@@]21C(=O)OCC, the inhibition falls from -1% to -2.41%.

Compared with Cc1ccc2c(c1)C1CN(C)CCC1N2C(=S)Nc1ccc(Cl)cc1Cl (stereo not drawn), Cc1ccc2c(c1)C1CN(C)CCC1N2C(=O)c1ccccc1NS(=O)(=O)c1ccc(F)cc1C (stereo not drawn) is lower in inhibition: -1.14% for the first, -4.94% for the second.

Compared with O=C(OCC#CCSc1nnc(-c2ccco2)o1)c1ccc(F)cc1, COc1ccc(-c2nnc(SCC(=O)c3ccc4c(c3)OCCO4)o2)cc1 is lower in inhibition: -3.86% for the first, -8.81% for the second.

First: FC(F)(F)c1cccc(Cn2ccc3ccc(-c4ccc5ccn(Cc6ccccc6)c5c4)cc32)c1
Second: COc1ccc(Cn2ccc3ccc(-c4ccc5ccn(Cc6ccccc6C)c5c4)cc32)cc1
The inhibition of the first is lower: -4.98% for the first, 1.75% for the second.

Compared with Cc1nc(-c2ccc(Cl)cc2)sc1C1(C)CC(c2ccc(Br)cc2)=NO1 (stereo not drawn), Cc1ccc(-c2nc(C3CCCN(S(=O)(=O)c4ccc(Br)s4)C3)no2)cc1 (stereo not drawn) is higher in inhibition: -4.52% for the first, 3.3% for the second.

Going from Cc1nc(N2CCOCC2)sc1C(=O)NN to Cc1nc(NC(=O)C(C)(C)C)sc1[N+](=O)[O-], the inhibition falls from 4.29% to -3.66%.

Going from CN(C)S(=O)(=O)c1cccc(C(=O)N/N=C\c2ccco2)c1 to CCOC(=O)c1cccc(NC(=O)CN(C)S(=O)(=O)c2ccc(-c3cocn3)s2)c1, the inhibition rises from 1.17% to 2.17%.

Going from O=C1CCCC(O)=C1N=Nc1ccc2ncsc2c1 to CC1(C)CC(=O)C(N=Nc2ccc(S(=O)(=O)N3CCCCCC3)cc2)=C(O)C1, the inhibition falls from 4.95% to -6.58%.

Compared with CC(=O)Nc1ccc(NC(=O)C(NS(=O)(=O)c2ccc3c(c2)OCCO3)C(C)C)cc1 (stereo not drawn), CNS(=O)(=O)c1ccc(NC(=O)Nc2ccc3c(c2)OCO3)cc1 is higher in inhibition: -4.61% for the first, -0.18% for the second.

First: Cc1ccc(Cn2cc(CN3[C@@H](C)COc4cc(Br)ccc4S3(=O)=O)nn2)cc1
Second: COc1ccc(CN2C(=O)N3Cc4cc(OC)ccc4C3CS2(=O)=O)cc1 (stereo not drawn)
The inhibition of the first is higher: -0.41% for the first, -3.42% for the second.

First: CC(=O)OCCN1CCCC12CCC(c1ccccc1)CC2 (stereo not drawn)
Second: Cc1ccc(CN2CCCCC(NC(=O)C3CCCCC3)C2=O)cc1 (stereo not drawn)
The inhibition of the first is lower: -7.94% for the first, -2.58% for the second.

First: COc1cccc(C(=O)Nc2cc3c(cc2Br)OCCCO3)c1
Second: Cc1cc(C)n2ncc(C(=O)Nc3ccc4c(c3)OCCO4)c2n1
The inhibition of the first is lower: 5.12% for the first, 13.6% for the second.

Compared with O=C(NC1CCC1)c1ccc(C#CC2CC2)cn1, CC(=O)Nc1ccc(S(=O)(=O)N2CCCC2C(=O)O)cc1 (stereo not drawn) is lower in inhibition: 3.02% for the first, -4.8% for the second.

Compared with CC(C)(C)OC(=O)NCCc1ccccc1/C=C/S(=O)(=O)NCc1ccc(F)cc1, COc1ccc(CSc2nnc(SCC(=O)Nc3ccccc3C(F)(F)F)s2)cc1 is lower in inhibition: 3.43% for the first, 2.74% for the second.

Going from O=C(CSc1nnc(COc2ccccc2)n1-c1ccc(Cl)cc1)Nc1ccc2c(c1)OCO2 to Cc1ccc(-c2nnc(SCC(=O)Nc3ccc(Oc4ccccc4)cc3)n2Cc2ccco2)cc1, the inhibition rises from -2.77% to -0.26%.

Compared with NCCCNC(=S)NCCCN(Cc1ccc(Cl)cc1)c1ccc(Br)cn1, CCOC(=O)[C@]12CCCCC/C=C\1N(Cc1ccc(OC)cc1)C(=O)[C@H]2CC(=O)NCc1ccc(C)o1 is higher in inhibition: -4.09% for the first, 4.67% for the second.

Compared with O=C(CCCCCN1C(=O)C2C3C=CC(C3)C2C1=O)Nc1ccccc1 (stereo not drawn), COC(=O)[C@]12C[C@H](CC(=O)NCc3ccccc3)C(=O)N(Cc3ccccc3)C1=C[C@H](COCc1ccccc1)O[C@@H]2C is lower in inhibition: 0.48% for the first, -4.26% for the second.

Going from CC(NCc1cccs1)C(=O)Nc1cc(Cl)cc(Cl)c1 (stereo not drawn) to Cc1ccc(O)c(NC(=O)c2cc(-c3ccco3)on2)c1, the inhibition falls from 8.74% to 3.18%.

Going from CC(=O)Nc1ccc(S(=O)(=O)N2CCN(C3CCCCCCC3)CC2)cc1 to CCOC(=O)C1CCN(C(=O)C(C)(C)NC(=O)Nc2ccc(F)c(F)c2)CC1, the inhibition falls from 1.94% to 0.69%.

Going from CCOC(=O)C1=C(O)/C(=C/c2ccc(OCC(=O)Nc3ccc(C)cc3)cc2)N=C1C to NC(=O)Cc1ccc2sc(-c3ccccc3)nc2c1, the inhibition rises from -21.7% to 5.29%.

Compared with COC(=O)c1c(C(=O)OC)c2n(c1C)CCS2, C#CCCN([C@H](C(=O)OC)C(C)C)S(=O)(=O)c1ccc(F)cc1Br is higher in inhibition: -0.54% for the first, 0.24% for the second.

Going from CN(C(=O)COc1nnc(-c2cccs2)c(-c2cccs2)n1)c1ccccc1 to Clc1ccc(-n2c(SC/C=C/c3ccccc3)nnc2-c2ccco2)cc1, the inhibition rises from -4.55% to 6.61%.

Going from CCC1(C)COC(c2ccc(OC)c(OC)c2)OC1 (stereo not drawn) to COC(=O)[C@]12C[C@H](CC(=O)N3CCOCC3)C(=O)N(Cc3ccc(Cl)cc3Cl)C1=C[C@H](C(C)C)O[C@@H]2C1CC1, the inhibition rises from -0.64% to 7.42%.

First: CCn1c(CSc2ncccn2)nnc1SCC(=O)N1c2ccccc2CC1C (stereo not drawn)
Second: CC1CC(C)CN(C(=O)CSc2nnc(CSc3ncccn3)n2C)C1 (stereo not drawn)
The inhibition of the first is higher: 6.44% for the first, -4.27% for the second.

CCOC(=O)c1c(C)nn(-c2ncccc2NC(=O)CCC(=O)O)c1C was tested, and the inhibition was 19.8% (active).
In the case of CN(CC(=O)Nc1cccc(F)c1)CC(=O)Nc1cccc([N+](=O)[O-])c1, the inhibition is reported as 21.2% (active).
With CC(=O)Nc1cccc([N+](=O)[O-])c1 the inhibition was 19.3% (active).
Cc1ccc2c(c1)C1CN(C)CCC1N2C(=S)Nc1ccc(OC(F)F)cc1 (stereo not drawn) was tested, and the inhibition was 19% (active).
For Cc1nc(-c2ccc(Cl)cc2)sc1C(=O)NN, the inhibition was 17.1% (active).
With O=C1CCCC(O)=C1N=Nc1ccc(S(=O)(=O)N2CCOCC2)cc1 the inhibition was 32.3% (active).
In the case of CC(NS(=O)(=O)c1ccc(Cl)cc1)C(=O)Nc1ccc2c(c1)OCCO2 (stereo not drawn), the inhibition is reported as 17.1% (active).
With COc1ccc2nc(Nc3nc4cc5c(cc4s3)OCCO5)sc2c1 the inhibition was 21.1% (active).
S=C(NCCCc1cnc[nH]1)NCCCN(Cc1ccc(Cl)c(Cl)c1)c1ccc(Br)cn1 was tested, and the inhibition was 38.7% (active).
Cc1nc2cc(NCc3cccs3)ccc2n1C was tested, and the inhibition was 82.8% (active).
For CC(=O)Nc1ccc(S(=O)(=O)Nc2ccc(N3CCCCC3)cc2)cc1, the inhibition was 22.2% (active).
Cc1ccc(OCC(=O)Nc2ccc(-c3nnc(-c4ccco4)o3)cc2)cc1 was tested, and the inhibition was 32.9% (active).
For COC(=O)C1=C(NC(=O)C(C)(C)C)CCS1, the inhibition was 17.4% (active).
In the case of O=C(O)Cc1sc(-c2ccccc2)nc1-c1cccs1, the inhibition is reported as 23.1% (active).
With COc1ccc(C2OCC3(CO2)SC(=O)NC3=O)cc1OC (stereo not drawn) the inhibition was 17.2% (active).
With CC(=O)CSc1nnc(CSc2ncccn2)n1C1CCCCC1 the inhibition was 23.7% (active).
With CNC(=S)NNC(=O)c1oc2nc(-c3ccccc3)cc(-c3ccco3)c2c1N the inhibition was 17.2% (active).
For NNC(=O)c1oc2nc(-c3ccccc3)cc(-c3ccco3)c2c1N, the inhibition was 19.6% (active).
